How the values were obtained:
Assay in all cases: log2 ratio of Biotin-Ahx-Ub-VS probe labelling (fragment/DMSO); higher = less target engagement (more negative = stronger competition), active = hit call of the paper (q ≤ 0.05, log2 ratio ≤ -1)
Details in all cases: compound concentration: 200 uM; treatment time: 3 h
USP42 = target: T1, USP42 (UniProt Q9H9J4)
T1 sequence (whole entry): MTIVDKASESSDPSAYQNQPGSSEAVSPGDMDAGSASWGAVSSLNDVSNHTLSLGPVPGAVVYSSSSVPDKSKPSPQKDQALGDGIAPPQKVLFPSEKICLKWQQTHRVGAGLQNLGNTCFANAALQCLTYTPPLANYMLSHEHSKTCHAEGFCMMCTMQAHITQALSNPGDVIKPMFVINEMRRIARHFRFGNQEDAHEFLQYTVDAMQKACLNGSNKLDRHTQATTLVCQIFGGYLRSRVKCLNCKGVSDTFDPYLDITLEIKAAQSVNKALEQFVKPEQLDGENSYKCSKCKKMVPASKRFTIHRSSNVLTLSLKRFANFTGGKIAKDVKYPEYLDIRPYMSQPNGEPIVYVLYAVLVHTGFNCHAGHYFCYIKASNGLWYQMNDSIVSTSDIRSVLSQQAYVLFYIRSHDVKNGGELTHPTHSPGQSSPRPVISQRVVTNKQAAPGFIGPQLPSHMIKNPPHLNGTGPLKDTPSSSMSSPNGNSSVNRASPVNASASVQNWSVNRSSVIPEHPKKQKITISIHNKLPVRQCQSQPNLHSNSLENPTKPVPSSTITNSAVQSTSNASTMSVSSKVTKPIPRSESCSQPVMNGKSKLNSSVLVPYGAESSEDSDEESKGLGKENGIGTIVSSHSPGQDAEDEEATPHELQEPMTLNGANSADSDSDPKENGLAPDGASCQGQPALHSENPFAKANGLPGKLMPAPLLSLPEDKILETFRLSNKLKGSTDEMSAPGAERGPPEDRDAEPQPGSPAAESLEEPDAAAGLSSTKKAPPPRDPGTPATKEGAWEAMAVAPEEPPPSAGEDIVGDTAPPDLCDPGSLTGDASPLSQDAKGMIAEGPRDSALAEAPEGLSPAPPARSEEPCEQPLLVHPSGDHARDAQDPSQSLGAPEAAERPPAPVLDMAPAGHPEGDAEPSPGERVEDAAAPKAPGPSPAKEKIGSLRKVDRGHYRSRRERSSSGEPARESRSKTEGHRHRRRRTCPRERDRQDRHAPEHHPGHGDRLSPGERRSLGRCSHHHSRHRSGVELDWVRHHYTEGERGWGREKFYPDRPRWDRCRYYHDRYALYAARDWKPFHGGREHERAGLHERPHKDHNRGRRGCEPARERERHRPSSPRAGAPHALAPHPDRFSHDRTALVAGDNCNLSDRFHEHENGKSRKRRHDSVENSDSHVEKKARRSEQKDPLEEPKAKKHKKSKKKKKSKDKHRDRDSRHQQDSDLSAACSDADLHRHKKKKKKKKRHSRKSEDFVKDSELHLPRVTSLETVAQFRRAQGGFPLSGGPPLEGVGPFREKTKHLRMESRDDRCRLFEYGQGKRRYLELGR
Outline: (§1)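 HEK293T lysate in Tris/CHAPS/IGEPAL buffer with protease inhibitors (495 µg per sample) was given fragment at 200 µM or vehicle for 3 h, in triplicate. It then received Biotin-Ahx-Ub-VS at 0.5 µM final for 1 h. Labelled DUBs were NeutrAvidin-enriched, digested with LysC and trypsin, and run by diaPASEF LC-MS/MS. Values are average log2 fragment/vehicle ratios by unpaired t-test on global-median-normalised Spectronaut quantities of proteins with ≥2 unique peptides.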

USP46 = USP46 (UniProt P62068)
USP46, sequence (P62068 whole entry): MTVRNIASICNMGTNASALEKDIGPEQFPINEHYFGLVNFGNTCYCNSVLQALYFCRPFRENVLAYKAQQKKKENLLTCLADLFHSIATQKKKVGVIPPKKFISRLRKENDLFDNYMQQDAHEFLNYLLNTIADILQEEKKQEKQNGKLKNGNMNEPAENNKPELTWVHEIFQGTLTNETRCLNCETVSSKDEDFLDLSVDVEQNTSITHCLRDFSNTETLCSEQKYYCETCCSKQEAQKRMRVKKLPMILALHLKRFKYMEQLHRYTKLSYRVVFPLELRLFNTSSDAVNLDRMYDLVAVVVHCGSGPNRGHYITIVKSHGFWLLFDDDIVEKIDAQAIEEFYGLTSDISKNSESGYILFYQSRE
Outline: as §1

USP47 = target: T2, USP47 (UniProt Q96K76)
T2 sequence (whole entry): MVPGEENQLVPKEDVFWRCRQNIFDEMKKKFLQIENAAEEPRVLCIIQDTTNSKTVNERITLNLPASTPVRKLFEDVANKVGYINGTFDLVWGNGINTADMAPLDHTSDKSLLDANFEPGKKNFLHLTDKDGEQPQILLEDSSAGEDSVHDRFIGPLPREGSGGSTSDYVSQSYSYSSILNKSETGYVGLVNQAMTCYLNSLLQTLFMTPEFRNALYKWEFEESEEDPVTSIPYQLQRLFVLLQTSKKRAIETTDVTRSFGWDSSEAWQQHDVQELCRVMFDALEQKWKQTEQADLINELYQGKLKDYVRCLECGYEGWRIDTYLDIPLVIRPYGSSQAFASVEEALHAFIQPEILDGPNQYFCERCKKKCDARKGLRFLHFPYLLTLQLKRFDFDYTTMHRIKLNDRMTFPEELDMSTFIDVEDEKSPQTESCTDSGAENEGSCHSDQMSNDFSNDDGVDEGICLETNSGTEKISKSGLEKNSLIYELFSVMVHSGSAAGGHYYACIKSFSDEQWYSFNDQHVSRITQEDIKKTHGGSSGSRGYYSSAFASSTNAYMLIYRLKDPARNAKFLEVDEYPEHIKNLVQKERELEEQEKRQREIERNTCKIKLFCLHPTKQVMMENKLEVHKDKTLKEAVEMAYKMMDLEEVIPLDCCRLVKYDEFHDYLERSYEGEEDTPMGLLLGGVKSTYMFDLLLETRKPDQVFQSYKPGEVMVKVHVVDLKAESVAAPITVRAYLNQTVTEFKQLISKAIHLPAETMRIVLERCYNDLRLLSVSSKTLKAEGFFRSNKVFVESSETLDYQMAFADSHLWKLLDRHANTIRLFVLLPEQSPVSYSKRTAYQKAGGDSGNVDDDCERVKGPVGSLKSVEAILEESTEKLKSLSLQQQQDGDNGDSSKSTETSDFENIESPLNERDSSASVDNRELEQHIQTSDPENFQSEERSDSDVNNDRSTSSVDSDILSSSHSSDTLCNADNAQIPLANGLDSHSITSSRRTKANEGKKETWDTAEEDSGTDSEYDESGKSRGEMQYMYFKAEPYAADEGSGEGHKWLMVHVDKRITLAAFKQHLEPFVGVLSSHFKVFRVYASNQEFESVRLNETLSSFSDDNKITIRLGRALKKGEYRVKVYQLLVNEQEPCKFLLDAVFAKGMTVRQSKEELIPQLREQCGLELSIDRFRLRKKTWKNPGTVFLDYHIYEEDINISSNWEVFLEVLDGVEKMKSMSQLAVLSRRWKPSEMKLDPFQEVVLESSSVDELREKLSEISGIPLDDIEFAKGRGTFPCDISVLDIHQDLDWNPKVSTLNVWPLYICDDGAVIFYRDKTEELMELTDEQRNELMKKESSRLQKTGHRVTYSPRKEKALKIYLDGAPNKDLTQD
Outline: as §1

USP48 = target: T3, USP48 (UniProt Q86UV5)
T3 sequence (whole entry): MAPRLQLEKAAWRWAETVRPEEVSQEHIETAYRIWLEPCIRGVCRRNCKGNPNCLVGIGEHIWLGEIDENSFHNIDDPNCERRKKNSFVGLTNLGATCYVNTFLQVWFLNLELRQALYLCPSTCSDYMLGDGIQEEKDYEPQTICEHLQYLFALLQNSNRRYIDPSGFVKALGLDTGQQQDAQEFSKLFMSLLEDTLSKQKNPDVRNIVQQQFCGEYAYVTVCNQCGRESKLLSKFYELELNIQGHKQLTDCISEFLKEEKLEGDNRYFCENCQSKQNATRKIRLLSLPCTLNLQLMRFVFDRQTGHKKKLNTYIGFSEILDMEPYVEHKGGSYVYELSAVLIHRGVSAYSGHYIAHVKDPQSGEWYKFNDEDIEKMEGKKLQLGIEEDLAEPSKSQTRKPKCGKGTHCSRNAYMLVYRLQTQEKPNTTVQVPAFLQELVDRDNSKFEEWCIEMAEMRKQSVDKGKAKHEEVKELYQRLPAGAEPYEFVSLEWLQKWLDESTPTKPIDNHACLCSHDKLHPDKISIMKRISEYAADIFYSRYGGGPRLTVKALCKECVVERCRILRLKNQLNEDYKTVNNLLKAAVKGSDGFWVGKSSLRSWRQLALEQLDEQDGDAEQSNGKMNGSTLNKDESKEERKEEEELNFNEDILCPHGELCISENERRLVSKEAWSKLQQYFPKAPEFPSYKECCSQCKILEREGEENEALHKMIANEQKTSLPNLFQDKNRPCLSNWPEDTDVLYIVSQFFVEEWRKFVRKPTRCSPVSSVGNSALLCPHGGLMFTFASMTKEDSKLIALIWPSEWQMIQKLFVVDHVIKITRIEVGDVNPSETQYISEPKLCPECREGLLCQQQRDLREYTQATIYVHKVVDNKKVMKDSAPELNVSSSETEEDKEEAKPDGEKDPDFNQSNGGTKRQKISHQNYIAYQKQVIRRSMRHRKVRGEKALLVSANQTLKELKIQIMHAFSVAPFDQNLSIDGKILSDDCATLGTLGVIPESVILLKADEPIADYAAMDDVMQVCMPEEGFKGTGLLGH
Outline: as §1

USP5 = target: T4, USP5 (UniProt P45974)
T4 sequence (whole entry): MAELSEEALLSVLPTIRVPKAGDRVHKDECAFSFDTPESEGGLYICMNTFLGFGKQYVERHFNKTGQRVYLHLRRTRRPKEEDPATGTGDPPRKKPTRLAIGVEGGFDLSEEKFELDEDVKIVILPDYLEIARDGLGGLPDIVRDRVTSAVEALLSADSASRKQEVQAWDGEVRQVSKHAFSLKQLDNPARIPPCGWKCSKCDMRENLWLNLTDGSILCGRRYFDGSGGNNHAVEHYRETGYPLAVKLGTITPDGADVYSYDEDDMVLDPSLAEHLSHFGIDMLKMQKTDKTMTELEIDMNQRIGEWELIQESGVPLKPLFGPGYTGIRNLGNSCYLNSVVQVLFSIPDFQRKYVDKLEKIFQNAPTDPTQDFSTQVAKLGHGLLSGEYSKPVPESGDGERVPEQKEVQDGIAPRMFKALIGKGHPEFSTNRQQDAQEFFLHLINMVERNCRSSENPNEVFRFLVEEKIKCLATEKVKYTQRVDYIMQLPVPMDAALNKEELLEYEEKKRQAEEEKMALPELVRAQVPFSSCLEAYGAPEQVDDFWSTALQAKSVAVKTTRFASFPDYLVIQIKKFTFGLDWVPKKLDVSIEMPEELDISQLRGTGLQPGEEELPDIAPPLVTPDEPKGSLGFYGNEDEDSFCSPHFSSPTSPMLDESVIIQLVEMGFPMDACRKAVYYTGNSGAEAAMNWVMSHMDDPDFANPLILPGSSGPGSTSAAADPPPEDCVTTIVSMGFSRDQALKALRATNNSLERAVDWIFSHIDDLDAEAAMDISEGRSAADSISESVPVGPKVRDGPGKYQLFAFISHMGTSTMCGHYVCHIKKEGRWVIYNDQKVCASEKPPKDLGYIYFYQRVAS
Outline: as §1

USP54 = USP54 (UniProt Q70EL1)
USP54, sequence (Q70EL1 whole entry): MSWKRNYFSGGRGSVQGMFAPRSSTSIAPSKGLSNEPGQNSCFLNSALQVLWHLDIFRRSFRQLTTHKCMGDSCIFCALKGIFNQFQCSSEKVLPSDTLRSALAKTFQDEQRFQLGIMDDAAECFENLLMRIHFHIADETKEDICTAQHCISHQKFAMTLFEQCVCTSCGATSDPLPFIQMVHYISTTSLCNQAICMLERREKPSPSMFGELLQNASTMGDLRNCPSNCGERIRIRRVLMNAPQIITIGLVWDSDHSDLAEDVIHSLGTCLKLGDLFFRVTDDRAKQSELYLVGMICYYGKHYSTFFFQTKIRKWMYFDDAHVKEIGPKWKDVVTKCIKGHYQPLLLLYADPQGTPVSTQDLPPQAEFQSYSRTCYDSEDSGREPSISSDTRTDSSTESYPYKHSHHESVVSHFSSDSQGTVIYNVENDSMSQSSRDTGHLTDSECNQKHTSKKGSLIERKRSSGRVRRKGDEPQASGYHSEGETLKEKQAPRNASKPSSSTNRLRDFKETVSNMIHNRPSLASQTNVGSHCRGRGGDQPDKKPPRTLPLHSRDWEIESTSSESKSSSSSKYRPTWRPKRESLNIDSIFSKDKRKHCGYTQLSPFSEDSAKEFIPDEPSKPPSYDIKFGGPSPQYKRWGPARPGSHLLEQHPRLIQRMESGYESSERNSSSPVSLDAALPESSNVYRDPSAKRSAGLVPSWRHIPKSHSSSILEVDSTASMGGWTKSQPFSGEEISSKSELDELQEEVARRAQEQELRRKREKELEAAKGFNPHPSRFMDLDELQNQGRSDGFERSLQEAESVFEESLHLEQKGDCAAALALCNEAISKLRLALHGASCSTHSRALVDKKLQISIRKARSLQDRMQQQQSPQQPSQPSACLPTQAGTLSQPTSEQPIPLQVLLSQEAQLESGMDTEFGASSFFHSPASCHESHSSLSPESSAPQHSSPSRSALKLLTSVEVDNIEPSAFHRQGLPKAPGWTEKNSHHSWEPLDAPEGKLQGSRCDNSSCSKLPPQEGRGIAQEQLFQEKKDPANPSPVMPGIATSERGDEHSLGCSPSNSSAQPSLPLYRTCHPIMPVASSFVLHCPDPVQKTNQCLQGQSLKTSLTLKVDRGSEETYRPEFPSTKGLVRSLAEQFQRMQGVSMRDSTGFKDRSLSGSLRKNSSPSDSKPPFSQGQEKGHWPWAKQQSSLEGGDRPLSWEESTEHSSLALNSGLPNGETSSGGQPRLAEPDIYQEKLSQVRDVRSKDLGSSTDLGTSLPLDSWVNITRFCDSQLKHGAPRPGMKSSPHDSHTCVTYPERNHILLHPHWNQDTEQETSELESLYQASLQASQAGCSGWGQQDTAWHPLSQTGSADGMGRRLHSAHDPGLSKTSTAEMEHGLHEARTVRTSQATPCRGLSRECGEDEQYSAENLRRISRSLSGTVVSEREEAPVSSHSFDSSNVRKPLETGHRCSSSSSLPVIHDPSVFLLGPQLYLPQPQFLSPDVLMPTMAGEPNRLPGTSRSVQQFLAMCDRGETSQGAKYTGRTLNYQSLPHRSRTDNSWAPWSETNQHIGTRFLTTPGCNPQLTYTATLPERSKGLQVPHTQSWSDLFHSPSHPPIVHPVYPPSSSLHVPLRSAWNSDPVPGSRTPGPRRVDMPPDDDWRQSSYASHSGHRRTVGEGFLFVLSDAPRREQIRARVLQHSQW
Outline: as §1

USP7 = USP7 (UniProt Q93009)
USP7, sequence (Q93009 whole entry, looked up): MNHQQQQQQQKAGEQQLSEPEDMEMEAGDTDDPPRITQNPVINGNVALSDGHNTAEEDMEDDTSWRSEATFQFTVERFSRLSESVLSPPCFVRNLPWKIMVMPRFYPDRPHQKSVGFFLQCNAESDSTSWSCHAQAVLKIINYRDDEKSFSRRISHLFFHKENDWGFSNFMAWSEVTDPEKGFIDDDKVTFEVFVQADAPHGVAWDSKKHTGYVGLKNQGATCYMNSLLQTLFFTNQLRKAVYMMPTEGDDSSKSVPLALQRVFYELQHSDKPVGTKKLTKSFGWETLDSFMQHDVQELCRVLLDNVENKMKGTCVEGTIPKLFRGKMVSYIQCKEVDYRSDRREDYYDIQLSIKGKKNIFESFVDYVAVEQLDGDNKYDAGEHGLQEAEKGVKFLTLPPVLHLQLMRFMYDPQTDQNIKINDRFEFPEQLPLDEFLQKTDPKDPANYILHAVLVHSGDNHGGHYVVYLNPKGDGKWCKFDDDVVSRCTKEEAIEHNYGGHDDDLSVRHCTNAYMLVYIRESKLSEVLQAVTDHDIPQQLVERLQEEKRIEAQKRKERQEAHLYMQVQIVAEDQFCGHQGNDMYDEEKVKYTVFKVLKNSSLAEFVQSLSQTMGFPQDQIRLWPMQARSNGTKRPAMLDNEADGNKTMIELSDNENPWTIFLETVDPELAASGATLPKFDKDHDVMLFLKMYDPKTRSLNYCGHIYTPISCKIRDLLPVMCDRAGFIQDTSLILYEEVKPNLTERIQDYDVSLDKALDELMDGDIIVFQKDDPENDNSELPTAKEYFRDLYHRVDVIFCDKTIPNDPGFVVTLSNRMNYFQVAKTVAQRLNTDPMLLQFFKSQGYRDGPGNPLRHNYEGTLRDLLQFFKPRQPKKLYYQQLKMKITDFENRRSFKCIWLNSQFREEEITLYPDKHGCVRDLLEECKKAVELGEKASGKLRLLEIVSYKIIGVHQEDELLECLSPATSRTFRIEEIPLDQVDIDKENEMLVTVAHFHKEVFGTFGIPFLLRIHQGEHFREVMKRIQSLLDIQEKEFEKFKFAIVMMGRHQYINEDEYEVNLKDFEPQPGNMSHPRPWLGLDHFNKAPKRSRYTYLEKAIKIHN
Outline: as §1

USP8 = target: T5, USP8 (UniProt P40818)
T5 sequence (whole entry): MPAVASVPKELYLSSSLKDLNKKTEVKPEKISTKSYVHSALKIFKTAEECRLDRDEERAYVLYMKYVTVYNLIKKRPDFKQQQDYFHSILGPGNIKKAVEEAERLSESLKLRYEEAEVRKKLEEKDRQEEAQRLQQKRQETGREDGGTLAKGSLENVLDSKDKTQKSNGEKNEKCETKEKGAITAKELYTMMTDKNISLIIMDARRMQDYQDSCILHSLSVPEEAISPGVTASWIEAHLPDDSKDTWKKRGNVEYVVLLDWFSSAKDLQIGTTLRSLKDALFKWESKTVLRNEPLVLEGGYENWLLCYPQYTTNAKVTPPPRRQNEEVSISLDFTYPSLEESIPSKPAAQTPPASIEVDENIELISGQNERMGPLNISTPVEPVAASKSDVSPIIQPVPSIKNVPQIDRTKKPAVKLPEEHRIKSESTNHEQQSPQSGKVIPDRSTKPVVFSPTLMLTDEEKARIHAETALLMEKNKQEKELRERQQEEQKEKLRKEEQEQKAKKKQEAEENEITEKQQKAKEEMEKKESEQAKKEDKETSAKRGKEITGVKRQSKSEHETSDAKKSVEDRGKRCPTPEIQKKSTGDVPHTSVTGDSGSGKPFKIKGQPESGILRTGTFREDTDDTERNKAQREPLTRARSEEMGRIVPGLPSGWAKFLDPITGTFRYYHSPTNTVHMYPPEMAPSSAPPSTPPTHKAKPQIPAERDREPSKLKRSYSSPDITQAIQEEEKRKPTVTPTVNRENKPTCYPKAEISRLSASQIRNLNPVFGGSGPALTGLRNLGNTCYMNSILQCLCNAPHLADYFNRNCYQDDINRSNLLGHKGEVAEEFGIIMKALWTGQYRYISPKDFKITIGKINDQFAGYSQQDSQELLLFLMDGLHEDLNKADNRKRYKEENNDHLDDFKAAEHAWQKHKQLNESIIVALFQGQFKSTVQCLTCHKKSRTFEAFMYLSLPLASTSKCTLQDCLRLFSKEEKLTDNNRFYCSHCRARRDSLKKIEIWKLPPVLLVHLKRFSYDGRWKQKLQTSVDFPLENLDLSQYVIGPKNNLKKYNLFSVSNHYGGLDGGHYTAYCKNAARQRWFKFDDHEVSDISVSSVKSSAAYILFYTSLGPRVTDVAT
Outline: as §1

Measured: log2 ratio of Biotin-Ahx-Ub-VS probe labelling

CN(C)C(=O)c1ccc(NC(=O)CCl)cc1
inactive: USP42 -0.0444 | USP46 -0.0105 | USP47 -0.38 | USP48 -0.84 | USP5 0.14 | USP54 -0.408 | USP7 -0.0714 | USP8 -0.446
